# USP7 inh = inhibitors of human USP7 deubiquitinase. inhibition, % at 20 µM. purified USP7, Ub-rhodamine cleavage fluorescence. Ubiquitin carboxyl-terminal hydrolase 7 (Homo sapiens), Q93009. actives 0.3% (n = 47,000)
# USP17 inh = inhibitors of human USP17 deubiquitinase; Ubiquitin carboxyl-terminal hydrolase 17-like protein 5 (Homo sapiens), A8MUK1; purified USP17, Ub-rhodamine cleavage fluorescence, 3 h; actives 6.5% (n = 47,000); AID 1645855, 2021; inhibition, % at 50 µM
# Target sequence (A8MUK1 whole entry, looked up): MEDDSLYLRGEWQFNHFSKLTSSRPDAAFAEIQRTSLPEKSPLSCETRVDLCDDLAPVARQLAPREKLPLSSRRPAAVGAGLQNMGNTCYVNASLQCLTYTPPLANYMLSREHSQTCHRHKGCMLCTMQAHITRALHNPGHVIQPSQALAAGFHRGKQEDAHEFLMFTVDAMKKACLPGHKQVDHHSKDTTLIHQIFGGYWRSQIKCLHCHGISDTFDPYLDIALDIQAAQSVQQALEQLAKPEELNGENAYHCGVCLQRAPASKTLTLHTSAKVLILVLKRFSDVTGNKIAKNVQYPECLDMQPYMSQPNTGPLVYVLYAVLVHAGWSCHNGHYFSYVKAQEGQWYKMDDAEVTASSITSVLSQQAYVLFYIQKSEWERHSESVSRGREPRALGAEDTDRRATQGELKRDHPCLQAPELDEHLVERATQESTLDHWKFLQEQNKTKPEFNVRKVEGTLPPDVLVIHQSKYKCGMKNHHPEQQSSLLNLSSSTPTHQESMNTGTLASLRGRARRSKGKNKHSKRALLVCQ
# UCHL1 inh = inhibitors of human UCHL1 deubiquitinase; inhibition, % at 20 µM; AID 1645859, 2021; Ubiquitin carboxyl-terminal hydrolase isozyme L1 (Homo sapiens), P09936; purified UCHL1, Ub-rhodamine cleavage fluorescence; actives 0.2% (n = 47,000)
# USP10 block = inhibitors of human USP10 deubiquitinase; Ubiquitin carboxyl-terminal hydrolase 10 (Homo sapiens), Q14694; purified USP10, Ub-rhodamine fluorescence, 60 min; inhibition, % at 20 µM; actives 1.1% (n = 47,000); AID 1645856, 2021
# USP8 block = inhibitors of human USP8 deubiquitinase. purified USP8, Ub-rhodamine cleavage fluorescence, 30 min. inhibition, % at 20 µM. actives 4.2% (n = 47,000)
# USP30 block = inhibitors of human USP30 deubiquitinase | inhibition, % at 25 µM | purified USP30, Ub-rhodamine cleavage fluorescence | Ubiquitin carboxyl-terminal hydrolase 30 (Homo sapiens), Q70CQ3 | actives 5.3% (n = 47,000)
# Starred values were filed as active, the others as inactive; i = inactive; . = not tested or not shown. Most compounds without a hit are left out; they make up all but 13% or so of the library. Rule as the data show it: active = inhibition above about 30%; inactive = the rest.
SMILES,USP7 inh,USP17 inh,UCHL1 inh,USP10 block,USP8 block,USP30 block
CC1=C(C(=O)Nc2ccccc2)C(c2cccnc2)n2c(nc3ccccc32)N1 (configuration not stated),3,45*,2,-2,1,18
COc1ccccc1C1CNCCN1S(=O)(=O)N1CCOCC1 (configuration not stated),2,-16,-1,-3,-25,-5
Clc1cc(-c2nc(-c3cccc(-c4ccn[nH]4)c3)no2)ccn1,6,41*,3,1,1,5
O=C(c1ccco1)N1CCN=C1SCc1ccc([N+](=O)[O-])cc1,7,43*,0,1,-51,53*
CCN1CCCC1CNC(=O)Cn1ncn2nc(-c3ccc(OC)cc3)cc2c1=O (configuration not stated),-6,17,-1,-1,-3,-13
COc1ccc(NC(=O)C2[C@@H]3C(=O)N(c4ccc5c(c4)OCO5)C(=O)[C@@H]3[C@H]3c4ccccc4C=CN23)cc1 (some centres not stated),-86,5,-157,-5,55*,-179
COc1ccc(Cn2c(C(=O)O)c(CNCc3cccs3)c3ccccc32)cc1,-17,24,-4,-4,8,11
CN1C(=O)CC(=O)N(C)c2cc(S(=O)(=O)N3CCN(C4CCCCC4)CC3)ccc21,3,-4,2,-1,9,2
CCc1ccc(C(=O)NC2=NC(c3cccc(F)c3)CC(=O)N2)cc1 (configuration not stated),4,4,2,0,5,3
Cc1nc(-c2noc3ccc(C(=O)NC4CCCC4)cc23)co1,3,32*,0,3,17,33*
Cc1ccc(Cc2nc(-c3cccc(-c4ccn[nH]4)c3)no2)cc1,-18,10,10,10,18,2
Cc1ccc(NS(=O)(=O)c2cc3n(c2)CCCN(C)C3=O)cc1C,2,-8,1,-2,8,0
COc1ccc2c(c1)C=C(C(=O)Nc1ncc(Cc3ccc(C)cc3)s1)C=CO2,3,-3,4,9,-14,-16
O=C(Cn1c(-c2ccc(F)cc2)nc2ccccc21)NC1CCCCC1,-48,19,-1,-3,34*,-6
CCOc1ccc(-c2nc(SCC(=O)Nc3cccc(C)c3)n3[nH]c(=O)cc3n2)cc1,-141,40*,14,53*,42*,15
COc1ccc2c(ccn2CC(=O)NC(C)CCc2ccccc2)c1 (configuration not stated),-6,1,1,-4,6,-16
CC(C)(C)C(=O)N1CCCC(c2ccnc3nc(C(F)(F)F)nn23)C1 (configuration not stated),2,10,-1,-2,10,8
COc1ccc(CN(C(=O)c2ccc(CN3CCOCC3)o2)C(C(=O)NC2CCCCC2)c2ccc(F)cc2)cc1 (configuration not stated),-13,15,0,-5,2,-4
CC1(C2CCN(C(=O)c3ccc(Cl)cc3)CC2)NC(=O)NC1=O (configuration not stated),5,.,2,3,28,26
Cc1cccc(NC(=O)c2cc3cccnc3n(C)c2=O)c1,0,-1,-1,-2,-8,-36
CC(C)n1ncc2cc(NC(=O)c3ccccc3C(=O)c3ccccc3)cnc21,-2,16,0,-3,1,15
Cc1ccc(NC(=O)Cn2c(=O)n(-c3ccc(CC(=O)NCc4ccco4)cc3)c(=O)c3sccc32)c(C)c1,20,69*,4,44*,15,.
COc1ccc(/C=C/C(=O)Nc2ccccc2C#N)cc1,4,68*,0,8,5,.
COc1ccc(-n2nnnc2CN2CCN(S(=O)(=O)c3ccc(Cl)cc3)CC2)cc1,6,40*,4,10,16,47*
O=C(NC1CC1)c1nc(Cn2c(C(F)(F)F)nc3ccccc32)no1,3,-2,0,0,4,-4
SMILES,USP7 inh,USP17 inh,UCHL1 inh,USP10 block,USP8 block,USP30 block
CC(C)CC[C@H]1O[C@@H](CC(=O)O)Cc2cc3c(c(O)c21)C(=O)c1sc(=O)n(C)c1C3=O,-63,78*,25,-6,-18,16
Cn1c(C(=O)N2CCc3nc4ccccc4n3CC2)cc2ccccc21,-8,-6,-3,-3,-1,0
CCCn1c2ccccc2n2cc(-c3ccc(-c4ccccc4)cc3)nc12,-9,34*,0,-5,81*,2
COc1cc(C)c2c(=O)c3c(oc2c1)C(=O)c1c(O)c(OC)cc(O)c1C3=O,-63,71*,11,-7,-7,-30
O=C(O)C1=CC(/C=C/c2ccccc2)n2ncc(C(=O)Nc3ccc(F)cc3)c2N1 (configuration not stated),-142,13,-156,-7,41*,-27
CCN1CCN(c2ncc3c(=O)n(CCc4ccccc4)ccc3n2)CC1,3,26,-2,0,16,39*
CCOC(=O)C1CCN(C(=O)CN(c2ccccc2)S(=O)(=O)c2ccc(OC)c(OC)c2)CC1,-1,-1,-2,1,0,2
CCOc1ccc(NC(=O)CCc2csc(NC(=O)c3ccc(=O)[nH]c3)n2)cc1,-1,8,-4,0,-40,7
COc1ccccc1C(=O)Nc1cc2c(cc1SC1CCCCC1)n(C)c(=O)n2C,3,14,2,3,10,28
Cc1ccccc1CNC(=O)C1CCCN(S(=O)(=O)N2CCCCCC2)C1 (configuration not stated),-9,-5,-5,-3,-14,39*
COc1ccc2c(c1)C[C@@H](c1cccnc1)N[C@H]2c1cccnc1,-1,10,1,-1,41*,13
Cc1ccc(C(=O)NCc2ccc(C(=O)Nc3cccc(C)c3)o2)cc1,-4,60*,-1,0,-8,44*
CCOc1ccc(NC(=NC2CCCCC2)NS(C)(=O)=O)cc1,1,1,0,-2,-1,.
O=C(CCCc1ccccc1)Nc1nnc(C2CC(=O)N(c3ccc(Cl)cc3)C2)s1 (configuration not stated),4,1,0,4,0,8
COc1cc(COc2ccc3c(C)c(CC(=O)N4CC[C@@]5(O)CCCC[C@H]5C4)c(=O)oc3c2C)cc(OC)c1OC,11,48*,11,4,-5,50*
Cc1nc(-c2ccccc2)cc2nn(CC(=O)Nc3cccc(C(C)C)c3)c(=O)n12,-5,-18,-3,-4,-1,-54
O=C(c1ccc2c(c1)N(Cc1ccccc1F)C(=O)c1ccccc1S2)N1CCC2(CC1)OCCO2,1,12,4,0,6,1
O=C(Nc1cnc(N2CCCCCC2)nc1)C1CCC1,-5,0,-5,-2,8,-5
COC(=O)c1cc(NC(=O)COc2ccccc2F)ccc1N1CCOCC1,3,2,1,0,2,13
